Measurements reported in PubChem BioAssay AID463190 (Sanford-Burnham Center for Chemical Genomics, 2010).
The whole screen tested about 330,000 compounds, of which about 7,300 (2.2%) were called active.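 Rule for the calls: active = inhibition of at least 40%; inactive = the rest.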 What follows is part of a selection rich in actives, with near analogues and random picks from the rest.

Test: growth inhibition of tim10-1 ts yeast – luminescence, uHTS, primary screen (AID 463190);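 note: mutant grown at 25 °C; 0% = DMSO wells with yeast and 100% = wells holding no yeast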
Settings: S. cerevisiae tim10-1 ts strain growth, BacTiter-Glo, 24 h; at 20 µM; hits give high values

Row | SMILES | inhibition
1 | FC(F)(F)c1cccc(-c2cc3ccccc3nc2N2CCCC2)c1 | -16.8% (inactive)
2 | COC(=O)CSc1snnc1-c1ccc(Cl)c(Cl)c1 | 47.3% (active)
3 | CCSC1=C(C#N)C(=O)n2c1cc1c2CCCC1 | 58.8% (active)
4 | O=C1CCc2cc(S(=O)(=O)Nc3ccc(C(F)(F)F)cc3)cc3c2N1CC3 | 4.21% (inactive)
5 | Cc1ccc(S(=O)(=O)NCC2CCC(C(=O)N3CCOCC3)CC2)cc1 (stereo unspecified) | 9.53% (inactive)
6 | Cc1ccc(-c2cn3cc([N+](=O)[O-])ccc3n2)cc1 | -1.69% (inactive)
7 | FC(F)(F)c1ccc(CN2C[C@@H]3C(c4ccccc4)C4(c5ccccc5)CC3(C4)[C@H]2c2ccccc2)cc1 (stereo partly specified) | 28.9% (inactive)
8 | Cc1[nH]n(-c2ccccc2)c(=O)c1N=Nc1ccccc1C(=O)N1CCCCC1 | 22.5% (inactive)
9 | CCOC(=O)c1ccc(N=C2SC(C(=O)NC)CC(=O)N2CCc2ccccc2)cc1 (stereo unspecified) | 8.86% (inactive)
10 | O=C(Cn1cnc2c(OCc3ccccc3)ncnc21)NCc1nc2ccccc2[nH]1 | -4.29% (inactive)
11 | Cc1ccc(S(=O)(=O)NCC(=O)N2CCOCCOCCOCCOCC2)cc1 | 3.97% (inactive)
12 | Cc1ccc(-n2[nH]c(C)c(/C=N/NC(=O)c3cccc([N+](=O)[O-])c3)c2=O)cc1C | 6.18% (inactive)
13 | COc1ccccc1CSc1ncc(-c2ccc([N+](=O)[O-])cc2)[nH]1 | 44.7% (active)
14 | COc1ccc(C(=O)COC(=O)COc2ccc(C)c(C)c2)cc1 | 10.1% (inactive)
15 | CCC(C)(C)n1nnnc1CN1CCN(c2nc3ccc(C)cc3cc2C#N)CC1 | 40.7% (active)
16 | O=C(CCCN1C(=O)CCC1=O)Nc1ccc(Cl)c(C(F)(F)F)c1 | -0.021% (inactive)
17 | CC(C)NC(=O)C(=O)NCCN1CCN(S(=O)(=O)c2ccc(Cl)cc2)CC1 | 2.58% (inactive)
18 | Cc1ccc(-c2csc(-c3c[nH]c4ccccc34)n2)cc1 | 60.4% (active)
19 | COc1ccc(NC(=O)/C(C#N)=C\c2cc(OC)c(OCc3ccc(C(=O)O)cc3)cc2Br)cc1 | 26.4% (inactive)
20 | CN1CCN(S(=O)(=O)c2ccc(N3CCN(S(=O)(=O)c4cccs4)CC3)nc2)CC1 | -3.27% (inactive)
21 | Cc1cccc(Cn2cnc3c(N)c(C)c(C)cc32)c1 | 16.8% (inactive)

Row | SMILES | inhibition
22 | COc1ccc2nc(/N=C(\N)NC(=O)Nc3ccccc3)nc(C)c2c1 | 50% (active)
23 | CCOc1ccc(NC(=O)CN(C)C(=O)Cn2c(=O)cnc3ccccc32)cc1OCC | -8.6% (inactive)
24 | O=C(CN1CCN(C2CCCCC2)CC1)Nc1ccccc1N1CCCCC1 | -10.4% (inactive)
25 | CCCCn1c(=S)[nH]c2ccccc2c1=O | 30.4% (inactive)
26 | Cc1ccc2c(c1)C1CN(C)CCC1N2S(=O)(=O)c1cccc(F)c1 (stereo unspecified) | 3.83% (inactive)
27 | O=C(O)c1cccc(S(=O)(=O)N2CC=C(c3ccccc3)CC2)c1 | 13.4% (inactive)
28 | CC(Sc1nn(-c2ccc(Cl)cc2)c(=S)s1)C(=O)NCC1CCCO1 (stereo unspecified) | 25.6% (inactive)
29 | C#CCN1C(=O)C(O)(CC(=O)c2cc(OC)ccc2OC)c2ccccc21 (stereo unspecified) | 41.9% (active)
30 | O=C(Nc1nnc(SCc2c(Cl)cccc2Cl)s1)C1CCCO1 (stereo unspecified) | 42.5% (active)
31 | Cc1ccc(NC(=S)Nc2ncccc2C)c(C)c1 | 36.8% (inactive)
32 | COc1ccc(C(=O)NC(=S)Nc2ccccc2N2CCN(S(C)(=O)=O)CC2)cc1OC | 25% (inactive)
33 | Cn1c(=O)c2c(ncn2CC(COCc2ccccc2Cl)OCc2ccccc2Cl)n(C)c1=O (stereo unspecified) | 19.9% (inactive)
34 | CCC(C)NCCOCCOc1ccc(Br)cc1C (stereo unspecified) | -4.38% (inactive)
35 | CCOC(=O)c1cn(CC)c2cc(F)c(F)cc2c1=O | -8.23% (inactive)
36 | CCCCC(O)(CCCC)C(=O)NN(C(=O)CCl)c1ccccc1 | 49.5% (active)
37 | O=C(Cc1ccccc1)Nc1c(C(=O)N2CCCCCC2)cnn1-c1ccccc1 | 29.5% (inactive)
38 | O=[N+]([O-])c1ccccc1S(=O)(=O)Nc1cccc2cccnc12 | 34.8% (inactive)
39 | Cc1c(C(=O)O)nnn1-c1nonc1N | 3.56% (inactive)
40 | O=C(CSc1ncn[nH]1)Nc1ccc(Br)cc1Br | -12.6% (inactive)
41 | CCC(C(=O)N1CCN(S(=O)(=O)c2sc(C(=O)O)c(C)c2C(=O)O)CC1)c1ccccc1 (stereo unspecified) | -6.62% (inactive)
42 | C[C@@H](NC(=O)[C@@H]1Cc2ccccc2CN1)C(=O)NC1CCCC1 | 5.23% (inactive)

Row | SMILES | inhibition
43 | O=C(CCn1nnnc1CN1CCOCC1)N1CCC(c2ccccc2Cl)C1 (stereo unspecified) | 15.3% (inactive)
44 | CC1(c2nnc(-c3ccncc3)o2)CC(c2cccnc2)=NO1 (stereo unspecified) | -5.58% (inactive)
45 | Clc1ccc(-c2csc(-c3ccncc3)n2)cc1 | 24.5% (inactive)
46 | Cc1ccnc2nc(C(=O)OCC(=O)N(CC(C)C)CC(C)C)nn12 | 13.2% (inactive)
47 | CSc1nnc(C2CCCN(CC(=O)Nc3ccccc3N3CCOCC3)C2)n1C(C)C (stereo unspecified) | -3.94% (inactive)
48 | COc1ccc(N2CCN(C(=O)CCNC(=O)c3ccc(Br)cc3)CC2)cc1 | 12.6% (inactive)
49 | C#CCCCc1nc2ccccc2c(=O)n1N | 6.38% (inactive)
50 | CCCCn1c(SCC(=O)N2CCOCC2)nc2c1c(=O)n(C)c(=O)n2C | 0.276% (inactive)
51 | COC(=O)c1cc(NC(=O)CC2C(=O)NCCN2C(=O)c2ccc(F)cc2)cc(C(=O)OC)c1 (stereo unspecified) | -15.9% (inactive)
52 | COc1ccccc1NC(=O)N1CCCC1C(=O)NCc1cccs1 (stereo unspecified) | 16.7% (inactive)
53 | N/C(=N\OC(=O)N1c2ccccc2Sc2ccccc21)c1ccc(Br)cc1 | 8.49% (inactive)
54 | O=C(CSc1ccc(C(F)(F)F)cc1[N+](=O)[O-])NCCOc1ccccc1 | 8.09% (inactive)
55 | COc1ccc(/C(N)=N/OC(=O)Cc2ccccc2)cc1 | 46.5% (active)
56 | COC(=O)c1ccc(COc2ccc(/C=C/C(=O)c3ccc(OC)c(CSCC(=O)O)c3)cc2OC)cc1 | 29.5% (inactive)
57 | COc1ccccc1CC(NC(C)=O)C(=O)NC1CCN(C(=O)Nc2ccccc2Cl)CC1 (stereo unspecified) | 12% (inactive)
58 | CN(CC(=O)NCCc1ccc(S(N)(=O)=O)cc1)CC(=O)Nc1ccc(F)c(F)c1F | 0.849% (inactive)
59 | CCOc1ccc2nc(N3CCCN(C(=O)Nc4ccccc4C)CC3)c(C#N)cc2c1 | 42.1% (active)
60 | Cc1cccc(C)c1NC(=O)CN(C)C(=O)CCC(=O)c1ccccc1 | 9.26% (inactive)
61 | O=C(/C=C/c1cccs1)c1cc(Cl)ccc1OC(=O)N1CCOCC1 | 50.2% (active)
